Assay outcomes deposited in PubChem by National Center for Advancing Translational Sciences (NCATS).
AmpC detergent: blocks E. coli AmpC beta-lactamase in detergent assay. AmpC hydrolysis of nitrocefin, absorbance 480 nm, 0.01% Triton. Potency, µM (top dose mostly 114 µM), most hits filed as inhibitors. 0.041% of 370,000 active. AID 485294; further: nearly all actives have a fitted effect of over 25% in size
Target sequence (P00811 whole entry, looked up): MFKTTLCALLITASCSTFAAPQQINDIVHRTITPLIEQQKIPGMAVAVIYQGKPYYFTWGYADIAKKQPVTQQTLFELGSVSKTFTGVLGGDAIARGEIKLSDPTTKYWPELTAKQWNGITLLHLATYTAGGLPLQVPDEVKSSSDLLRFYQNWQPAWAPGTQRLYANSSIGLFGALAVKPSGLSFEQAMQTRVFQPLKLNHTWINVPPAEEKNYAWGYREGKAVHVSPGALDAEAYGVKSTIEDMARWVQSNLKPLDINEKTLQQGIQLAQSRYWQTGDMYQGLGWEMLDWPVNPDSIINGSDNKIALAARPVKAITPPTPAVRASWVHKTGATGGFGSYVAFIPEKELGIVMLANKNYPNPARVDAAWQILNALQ
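AmpC (5.3 nM in the dispensed reagent) in 20 mM phosphate pH 7.0 with 0.01% (detergent screen) or 0.0001% Triton X-100 was preincubated with compounds for 15 min at room temperature. Nitrocefin was then added from an 800 uM solution, and hydrolysis was followed at 480 nm.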
SARS PLP yeast: SARS-CoV PLP inhibition in yeast | S. cerevisiae expressing SARS-CoV PLpro, growth rescue | Potency, µM (doses to about 32.9 µM), most hits filed as activators | 0.19% of 330,000 active; calls by dose curve; further: nearly all actives have a fitted effect of over 55% in size
Cycloheximide cs: affects cycloheximide protein synthesis inhibition readout, counter-screen. cell reporter, cycloheximide protein synthesis inhibition counterscreen. max response, %. 12% of 300,000 active; in the data active means max response mostly above about 13%, no sharp cut-off; inactive means mostly below about 14%; further: read at 38.3 µM for the half of the compounds with a filed dose
Shiga toxin inh: Shiga toxin inhibition. Vero cells, Shiga toxin protein synthesis inhibition reporter. inhibition, % at 38.7 µM. 9.2% of 290,000 active; in the data active means inhibition mostly above about 28%, no sharp cut-off; inactive means mostly below about 43%
AMA1-RON2 inh: disrupts binding of P. falciparum AMA1 to RON2; AlphaScreen AMA1-biotinylated RON2 peptide binding; Potency, µM (titrated, usually from 58.2 µM), usual class: inhibitors; 0.2% of 360,000 active; further: nearly all actives have a fitted effect of over 45% in size
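AMA1 (3D7) with his tag at 25 nM final met compounds first, then biotinylated RON2 peptide at 25 nM; detection used donor plus acceptor beads, 10 µg/mL apiece, read by AlphaScreen after 30 min at room temperature.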
AmpC no deterg: blocks E. coli AmpC beta-lactamase in detergent-free assay | AmpC nitrocefin hydrolysis, absorbance 480 nm, 0.0001% Triton | Potency, µM (series often up to 57.1 µM), actives largely listed as inhibitors | 0.52% of 330,000 active | AID 485341; further: nearly all actives have a fitted effect of over 20% in size
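20 mM phosphate pH 7.0 + 0.01% (detergent screen) or 0.0001% Triton X-100; 5.3 nM AmpC reagent; cpd preinc 15 min RT; nitrocefin (800 uM stock) to start; A480 q20 s × 4 min; Activity was normalised to no-enzyme and no-compound control wells.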
Hits are given with their value; 0 = inactive; ? = inconclusive; - = no result shown; + = active, no number. The sample as a whole holds a higher share of hits than the screen did. Unless noted, the call rests on the fitted dose curve; in most records, active means well fitted curve in the direction sought with a large enough effect; inconclusive means small, poorly fitted or top-dose-only effect, or another doubt; inactive means no such curve, though single readings can be large; an effect the other way counts as inactive or inconclusive.

SMILES	AmpC detergent	SARS PLP yeast	Cycloheximide cs	Shiga toxin inh	AMA1-RON2 inh	AmpC no deterg
COc1ccccc1C(=O)Nc1nnc(S(=O)(=O)N2CCC(C)CC2)s1	0	0	0	0	0	0
O=C(NCc1ccco1)c1ccc2snnc2c1	0	0	0	0	0	0
O=C(/C=C/c1ccco1)NCCc1ccccc1	0	0	47	81	0	0
C/C(=N\Nc1nc2c(s1)CCCC2)c1ccccc1	0	0	43	143	0	0
Clc1ccc(N=NN2CCOCC2)cc1	?	0	42	71	0	0
CCCCCc1nc(-c2nonc2N)no1	0	0	0	0	0	0
Cc1ccc(C(=O)c2ccccc2C(=O)OCC(=O)Nc2cccc([N+](=O)[O-])c2)cc1	0	0	0	0	0	0
NS(=O)(=O)c1ccc(O)c(N2C(=O)c3cccc4c(C(=O)c5ccccc5)ccc(c34)C2=O)c1	0	0	0	0	-	10µM
O=C1NCCC/C1=N\Nc1ccc(Br)cc1	0	0	8.2	0	0	0
Cc1nn2c(N3CCN(CCO)CC3)c3c(nc2c1-c1ccccc1)CCCC3	0	0	0	0	0	0
Cc1ccnc(NC(=O)Nc2ccc(F)cc2)c1	?	0	35	69	0	0
Cc1cccc(NC(=O)CCn2nc(C)cc2C)c1	?	0	0	0	0	0
O=C(NC(=S)Nc1ccc(NC(=O)c2cccs2)cc1)c1ccco1	0	0	0	0	0	0
CCOc1ccc2nc(/N=C/c3nc(-c4ccc(Br)cc4)oc3O)sc2c1	?	0	0	0	0	0
Cc1nc(N2CCCCC2)c2c(C)c(C(=O)Nc3ccc4c(c3)OCCO4)sc2n1	0	0	17	0	0	0
O=C(CC1C(=O)NCCN1Cc1ccoc1)NCc1cccc(OC(F)(F)F)c1 (centres undefined)	0	0	0	0	0	0
C=CC(C)Sc1nc2c(c(=O)n(C)c(=O)n2C)n1Cc1ccccc1Cl (centres undefined)	?	0	0	0	0	0
COc1ccc(C(=O)Nc2ccc(OC)c(OC)c2)cc1	0	0	33.1	62.5	0	0
CCOC(=O)C1CCN(C(=O)COC(=O)c2cccc(F)c2)CC1	0	0	22	72	0	0
COc1cccc(NC(=O)NC2(C(F)(F)F)Oc3ccccc3O2)c1	0	0	44.5	65.9	0	0
CCC(=O)Nc1ccc(NC(=O)CSc2nnnn2-c2ccc(OC)cc2)cc1	0	0	0	0	0	0
COc1ccc(OC)c(C(c2nnnn2Cc2ccco2)N2CCN(C)CC2)c1 (centres undefined)	0	0	0	0	0	0
COc1ccc2c(c1)c(=O)c(C(=O)c1ccc(C)cc1)cn2CC(=O)Nc1ccc(F)cc1	?	0	0	0	0	18µM
O=C(Nc1cnn(Cc2ccc(F)cc2)c1)c1cnccn1	0	0	17	0	0	0
Cc1ccc(NC(=O)c2cc(=O)c3ccccc3o2)cc1	0	0	29	0	0	0
SMILES	AmpC detergent	SARS PLP yeast	Cycloheximide cs	Shiga toxin inh	AMA1-RON2 inh	AmpC no deterg
O=C(/C=C/c1ccco1)NC(=S)Nc1nc(-c2ccc(Cl)cc2)cs1	0	0	0	0	0	0
CCN(CC(=O)Nc1ccc2c(c1)OCCO2)C(=O)COc1cc(C)ccc1Cl	0	0	-	-	0	0
COc1ccccc1N1CCN(/N=C/c2cc(OC)c(OC(C)=O)c(OC)c2)CC1	?	0	0	-	0	0
COC(CNC(=O)CSCc1nc(-c2ccc(SC)cc2)oc1C)OC	0	0	0	0	0	0
O=C(O)c1ccc2c(=O)n3cc(C(=O)c4ccccc4O)cc(Cl)c3nc2c1	?	0	34.1	0	0	0
O=C(Nc1ccc(-c2noc(CCc3ccccc3)n2)cc1)c1cccnc1	0	0	27	40	0	0
N=C1/C(=C/c2ccc(-c3cccc(C(=O)O)c3)o2)C(=O)N=C2SC=C(c3ccccc3)N12	50µM	0	0	0	?	0
C=CSc1sc(Cl)c(N2CCOCC2)c1[N+](=O)[O-]	0	0	0	0	?	0
O=C(COC(=O)c1ccc(NC(=O)C2CC=CCC2C(=O)O)cc1)c1ccccc1 (centres undefined)	0	0	36	75	0	0
CCC(=O)Nc1ccc(Cl)c(NC(=S)NC(=O)c2cc3ccccc3o2)c1	0	0	52	72	0	0
O=C(Cn1nnc(-c2cccs2)n1)NCCc1ccccc1	0	0	20	0	0	0
Cc1snc(SCC(=O)c2ccc(F)cc2)c1C#N	0	0	34.4	104.9	0	0
Cn1cnnc1SCC(=O)Nc1nc(-c2ccccc2)cs1	79µM	0	13	0	0	0
Cc1cc(C)n2c(SCC(=O)NCc3ccc4c(c3)OCO4)nnc2n1	0	0	0	0	0	0
O=c1[nH]c(=S)[nH]c(O)c1N=Nc1ccc2c(c1)OCCO2	0	0	23	27	0	0
Cc1ccc(CCNC(=O)c2cc(Nc3ccc(C)c(C)c3)nc3ccccc23)cc1	0	-	-	-	-	-
CCn1nnc(NC(=O)c2ccccc2Br)n1	0	0	27	71	0	0
Brc1cccc(OCCCCn2cncn2)c1	0	0	0	0	0	0
Cc1ccc(NC(=O)COC(=O)c2ccn(C)n2)cc1	0	0	20.0	0	0	0
CC(C)C(=O)Nc1cccc(C(=O)Nc2nncs2)c1	0	0	0	0	0	0
CC(C)[C@@H](CO)NC(=O)c1ccc2c3n(nc2c1)-c1ccccc1CO3	0	0	37	50	0	0
COc1cccc(NC(=O)Nc2ccc(Br)cn2)c1	0	0	25.8	78.2	0	0
CC(CN1CCN(c2ccccc2)CC1)c1ccccc1 (centres undefined)	0	0	0	0	0	0
O=C(CCSc1ccc(Cl)cc1)NC1CCCCC1	0	0	0	0	0	0
Cc1cc(=O)oc2ccc(OCc3ccccc3)cc12	0	0	0	0	0	0
CNc1nnc(SCC(=O)c2cc(C)n(C3CC3)c2C)s1	0	0	-	-	0	0
CCCC(=O)Nc1ccc(S(=O)(=O)Nc2cc(C)nc(C)n2)cc1	?	0	0	0	0	0
COCCn1nnnc1C(c1cc2c(C)cc(C)cc2[nH]c1=O)N1CCCCCC1 (centres undefined)	0	0	0	0	0	0
COc1ccc2c(c1)CCc1c-2n[nH]c1C(=O)NCCC(C)C	0	0	43	88	0	0
O=c1[nH]c(O)c(N=Nc2ccc3c(c2)OCCO3)c(=O)[nH]1	0	0	32	88	0	0
